From PubChem BioAssay (NCI)
Compounds without any hit were thinned out: in the full panel of roughly 83,000, 20% have a hit.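 Each cell line was grown in a 96-well plate and treated with one concentration of compound for 48 hours. Values below 10 were considered active.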 The source made the active and inactive calls.

System: HCC-2998 colon
Assay: NCI-60 one-dose screen, 48 h (100 = growth as untreated, 0 = no growth, -100 = all killed)
Settings: 10 µM

| SMILES | growth |
| --- | --- |
| CC1(C)OC(=O)C(c2ccsc2)C(=O)O1 | 107% (inactive) |
| C#Cc1cccc(NC(=O)c2ccc(Cl)cc2Cl)c1 | 113% (inactive) |
| C=CCCCCCCCCCOC(C)=O | 98.4% (inactive) |
| CCN(CC)CCCC(C)Nc1ccnc(/C=C/c2ccc(Cl)cc2)c1 (stereo unspecified) | -23.6% (active) |
| CCOC(=O)C1OC1c1ccccc1 (stereo unspecified) | 108% (inactive) |
| Oc1ccc(N=Nc2ccc(Br)cc2)c(O)c1 | 33.6% (inactive) |
| Cc1cc(C(C)(C)C)cc(C)c1Br | 99.4% (inactive) |
| O=C(CC(=O)c1ccccc1O)c1ccccc1 | 107% (inactive) |
| CC(C)OC(=O)c1cc(NC(=S)OC(C)C)ccc1Cl | 160% (inactive) |
| O=[N+]([O-])c1ccc(CO)cc1 | 96.1% (inactive) |
| Sc1ccc(Nc2c3ccccc3nc3ccccc23)cc1 | 68.9% (inactive) |
| C#C[C@H]1CCCCCC1O (stereo partly specified) | 102% (inactive) |
| CCOC(=O)CCCS(C)(=O)=O | 91% (inactive) |
| O=C(O)COCC(=O)O | 114% (inactive) |
| [O-][N+](=Nc1cccc(Cl)c1)c1cccc(Cl)c1 | 63.1% (inactive) |
| OCC(O)C(O)C(O)C(O)/C=N/O (stereo unspecified) | 102% (inactive) |
| CC(=O)c1ccc(C(C)(C)C)cc1 | 96.2% (inactive) |
| CCN(CC)C(=O)/C=C(/C)c1ccccc1 | 88.6% (inactive) |
| CCCCC1C(=O)N(c2ccccc2)N(c2ccccc2)C1=O | 109% (inactive) |
| O=C1C=C(Nc2ccc([N+](=O)[O-])cc2)c2ccccc2C1=O | 72.4% (inactive) |
| CCCCC(O)c1ccccc1 (stereo unspecified) | 104% (inactive) |
